# In PubChem BioAssay (Tox21):
# Values joined by “and” are separate entries in the source; they are usually repeats but may differ in a detail not shown here. Identical values can stand only once. Records with an inconclusive call do not appear. Where a call stands in place of a potency, no number is given. More than one record can exist for a structure, and the calls need not agree. Active and inactive are the calls of the source. Unless noted, calls follow the shape of the dose curve; as a rule, active = well fitted curve in the direction sought with a large enough effect in the repeat runs; inconclusive = weak or mixed curves; inactive = no such curve, though single readings can be large; an effect the other way counts as inactive or inconclusive.
# Tests used:
# [1] = qHTS assay to test for compound auto fluorescence at 535 nm (green) in HEK293 cells (AID 720680)
# [2] = qHTS assay to test for compound auto fluorescence at 460 nm (blue) in HEK293 cell free culture (AID 720681)
# How it was run: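 Compounds were added to cell-free DMEM with 10% FBS and fluorescence read directly. The blue channel used 405 nm excitation and 460 nm emission, with triamterene as the reference fluorophore.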
# [3] = qHTS assay to test for compound auto fluorescence at 535 nm (green) in HEK293 cell free culture (AID 720682)
# How it was run: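 Compounds were pin-transferred into cell-free DMEM with 10% FBS, and green fluorescence was read at excitation 485 nm and emission 535 nm. Intensities were expressed as fluorescein-equivalent values.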
# [4] = qHTS assay to test for compound auto fluorescence at 590 nm (red) in HEK293 cell free culture (AID 720683)
# How it was run: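 Cell-free wells of DMEM with 10% FBS received compound, and intrinsic fluorescence was read at excitation/emission 540/590 nm. Values expressed as equivalence to Rose Bengal sodium.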
# [5] = qHTS assay to test for compound auto fluorescence at 590 nm (red) in HepG2 cell free culture (AID 720684)
# How it was run: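 Compound was pinned into wells holding MEM with 10% FBS and no cells, and red fluorescence was read at Ex/Em 540/590 nm. Signal is expressed as auto fluorescence equivalency relative to Rose Bengal sodium.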
# [6] = qHTS assay to test for compound auto fluorescence at 460 nm (blue) in HepG2 cell free culture (AID 720685)
# How it was run: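 Compound (23 nL) or DMSO pinned into cell-free MEM with 10% FBS; blue fluorescence read at 405/460 nm excitation/emission, expressed as auto-fluorescence equivalency to triamterene.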
# [7] = qHTS assay to test for compound auto fluorescence at 535 nm (green) in HepG2 cell free culture (AID 720686)
# [8] = qHTS assay to test for compound auto fluorescence at 460 nm (blue) in HepG2 cells (AID 720687)
# How it was run: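 HepG2 cells in MEM with 10% FBS, attached overnight at 37 C, were exposed to compound or DMSO for 1 hr at 37 C, 5% CO2. Blue fluorescence was read at 405/460 nm, with triamterene as reference fluorophore.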
# [9] = biological target: Glucocorticoid receptor (Homo sapiens) (UniProt P04150); assay: qHTS assay to identify small molecule agonists of the glucocorticoid receptor (GR) signaling pathway (AID 720691; active = well fitted activation curve with a large enough effect in the signal ratio in the repeat runs, not every such curve was filed as active; the % refers to the signal ratio; also: potency is read from the fitted curve at half-maximal effect); conditions: GR-bla HeLa, beta-lactamase reporter ratio, 18 h; activation: at 62.4 µM (top of the series)
# How it was run: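 GR-bla HeLa cells carrying a GRE-driven beta-lactamase reporter, exposed to compounds for 18 h at 37 C. Reporter activation read as fluorescence after 2 h with LiveBLAzer B/G FRET substrate at room temperature.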
# [10] = biological target: Glucocorticoid receptor (Homo sapiens) (UniProt P04150); assay: qHTS assay to identify small molecule antagonists of the glucocorticoid receptor (GR) signaling pathway (AID 720692; active = well fitted inhibition curve with a large enough effect in the signal ratio in the repeat runs, not every such curve was filed as active; the % refers to the signal ratio)
# How it was run: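 GR-bla HeLa cells carrying a GRE-driven beta-lactamase reporter received compound after 4 h plating, then dexamethasone (5 nM final). After 18 h at 37C, the FRET substrate was loaded for 2 h at room temperature and fluorescence read.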
# [11] = qHTS assay to identify small molecule antagonists of the glucocorticoid receptor (GR) signaling pathway - cell viability counter screen (AID 720693); also: nearly all actives have a fitted effect of over 55% in size
# [12] = qHTS assay for identifying genotoxic compounds that show differential cytotoxicity against isogenic chicken DT40 cell lines with known DNA damage response pathways - wild type cell line (AID 743012); also: nearly all actives have a fitted effect of over 60% in size; also: potency is read from the fitted curve at half-maximal effect
# How it was run: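 Wild-type DT40 cells (300/well) exposed to compounds for 40 hours at 37 C/5% CO2. Viability read by CellTiter-Glo luminescence after 30 min at room temperature.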
# [13] = qHTS assay for identifying genotoxic compounds that show differential cytotoxicity against isogenic chicken DT40 cell lines with known DNA damage response pathways - Rad54/Ku70 mutant cell line (AID 743015); also: nearly all actives have a fitted effect of over 60% in size; also: potency is read from the fitted curve at half-maximal effect
# [14] = qHTS assay to identify small molecule antagonists of the androgen receptor (AR) signaling pathway - cell viability counter screen (AID 743033; also: nearly all actives have a fitted effect of over 45% in size)
# [15] = biological target: Androgen receptor (Homo sapiens) (UniProt P10275); assay: qHTS assay to identify small molecule antagonists of the androgen receptor (AR) signaling pathway (AID 743035; active = well fitted inhibition curve with a large enough effect in the signal ratio in the repeat runs, not every such curve was filed as active; the % refers to the signal ratio)
# How it was run: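 HEK293 cells stably carrying UAS-beta-lactamase reporter, 2,000/well, given compounds plus R1881 agonist and incubated 16 h at 37C. LiveBLAzer B/G FRET substrate then added for 2 h at room temperature before fluorescence reading.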
# [16] = biological target: Androgen receptor (Homo sapiens) (UniProt P10275); assay: qHTS assay to identify small molecule agonists of the androgen receptor (AR) signaling pathway (AID 743036; active = well fitted activation curve with a large enough effect in the signal ratio in the repeat runs, with a control signal flat, not every such curve was filed as active; the % refers to the signal ratio)
# How it was run: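 Activation was read as beta-lactamase FRET signal from LiveBLAzer B/G substrate, added for 2 h at room temperature. Before that, GeneBLAzer AR-UAS-bla GripTite (HEK293) cells had 16 h compound exposure at 37C.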
# [17] = biological target: Androgen receptor (Homo sapiens) (UniProt P10275); assay: qHTS assay to identify small molecule agonists of the androgen receptor (AR) signaling pathway using the MDA cell line (AID 743040; also: nearly all actives have a fitted effect of over 20% in size)
# How it was run: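 MDA-kb2 breast carcinoma cells carrying MMTV-luciferase (responsive to AR and GR), plated 5 h then treated 16 h with compounds at 37C, 0% CO2. Read-out was ONE-Glo luminescence after 30 min at room temperature.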
# [18] = qHTS assay to identify small molecule antagonists of the androgen receptor (AR) signaling pathway using the MDA cell line - cell viability counter screen (AID 743041; also: nearly all actives have a fitted effect of over 45% in size)
# How it was run: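 MDA-kb2 AR-luc cells (MMTV-luciferase, AR/GR responsive) treated with compounds plus R1881 agonist for 16 h at 37C. CellTiter-Fluor added at 15.5 h; fluorescence read after 30 min in the same wells.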
# [19] = biological target: Androgen receptor (Homo sapiens) (UniProt P10275); assay: qHTS assay to identify small molecule antagonists of the androgen receptor (AR) signaling pathway using the MDA cell line (AID 743042; also: nearly all actives have a fitted effect of over 55% in size)
# How it was run: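 MDA-kb2 breast carcinoma cells carrying MMTV-luciferase (AR/GR responsive) were co-treated with compounds and the agonist R1881 for 16 h at 37C. Inhibition read as ONE-Glo luminescence; CellTiter-Fluor fluorescence measured in parallel for cytotoxicity.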
# [20] = qHTS assay for identifying genotoxic compounds that show differential cytotoxicity against isogenic chicken DT40 cell lines with known DNA damage response pathways - Rev3 mutant cell line (AID 743014); also: potency is read from the fitted curve at half-maximal effect; nearly all actives have a fitted effect of over 55% in size
# Chain of Androgen receptor (Homo sapiens) (P10275 whole entry, looked up): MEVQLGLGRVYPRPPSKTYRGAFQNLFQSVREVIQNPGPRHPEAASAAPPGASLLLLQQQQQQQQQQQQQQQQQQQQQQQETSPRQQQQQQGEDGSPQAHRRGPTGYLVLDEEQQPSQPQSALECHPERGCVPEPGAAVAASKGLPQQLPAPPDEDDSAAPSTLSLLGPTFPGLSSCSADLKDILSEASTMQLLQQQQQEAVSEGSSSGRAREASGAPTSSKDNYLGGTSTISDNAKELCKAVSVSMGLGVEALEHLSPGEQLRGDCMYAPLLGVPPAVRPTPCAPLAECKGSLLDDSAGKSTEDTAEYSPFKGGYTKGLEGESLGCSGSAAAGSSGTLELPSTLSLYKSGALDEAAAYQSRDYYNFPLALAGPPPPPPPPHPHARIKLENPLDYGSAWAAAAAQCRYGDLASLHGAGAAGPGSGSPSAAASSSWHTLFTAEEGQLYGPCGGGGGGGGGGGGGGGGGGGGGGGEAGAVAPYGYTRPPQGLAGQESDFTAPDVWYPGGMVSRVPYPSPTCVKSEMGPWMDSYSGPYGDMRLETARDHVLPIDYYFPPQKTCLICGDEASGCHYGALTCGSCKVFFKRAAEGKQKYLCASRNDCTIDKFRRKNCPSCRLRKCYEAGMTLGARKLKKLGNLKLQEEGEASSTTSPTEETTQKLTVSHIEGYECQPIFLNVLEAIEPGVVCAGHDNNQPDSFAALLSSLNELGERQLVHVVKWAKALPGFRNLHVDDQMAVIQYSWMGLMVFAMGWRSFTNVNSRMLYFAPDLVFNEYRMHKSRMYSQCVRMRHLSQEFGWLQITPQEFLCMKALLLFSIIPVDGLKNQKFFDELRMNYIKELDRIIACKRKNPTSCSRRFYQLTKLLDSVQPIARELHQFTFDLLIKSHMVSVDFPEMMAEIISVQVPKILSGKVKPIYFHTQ
# Chain of Glucocorticoid receptor (Homo sapiens) (P04150 whole entry, looked up): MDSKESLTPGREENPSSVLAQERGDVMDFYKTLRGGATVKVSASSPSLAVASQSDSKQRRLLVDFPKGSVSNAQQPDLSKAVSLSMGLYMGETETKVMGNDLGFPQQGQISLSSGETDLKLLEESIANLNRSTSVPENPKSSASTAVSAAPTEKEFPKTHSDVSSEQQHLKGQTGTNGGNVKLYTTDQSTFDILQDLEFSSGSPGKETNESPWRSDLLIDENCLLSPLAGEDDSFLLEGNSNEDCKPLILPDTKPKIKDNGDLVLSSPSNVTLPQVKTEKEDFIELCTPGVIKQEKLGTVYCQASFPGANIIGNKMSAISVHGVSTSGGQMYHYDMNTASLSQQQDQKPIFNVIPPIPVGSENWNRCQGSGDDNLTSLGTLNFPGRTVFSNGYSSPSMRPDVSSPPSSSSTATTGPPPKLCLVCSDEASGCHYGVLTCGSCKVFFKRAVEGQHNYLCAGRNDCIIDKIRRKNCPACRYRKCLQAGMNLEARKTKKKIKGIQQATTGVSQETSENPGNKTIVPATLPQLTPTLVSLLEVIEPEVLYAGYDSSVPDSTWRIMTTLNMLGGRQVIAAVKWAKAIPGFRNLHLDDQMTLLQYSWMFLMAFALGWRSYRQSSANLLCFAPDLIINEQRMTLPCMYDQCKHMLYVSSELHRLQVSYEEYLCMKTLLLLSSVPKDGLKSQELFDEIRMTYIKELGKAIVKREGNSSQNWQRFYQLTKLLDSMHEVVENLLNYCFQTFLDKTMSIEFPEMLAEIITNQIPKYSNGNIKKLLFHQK
SMILES,Potency [1],Potency [2],Potency [3],Potency [4],Potency [5],outcome [6],Potency [7],outcome [8],Potency [9],Potency [10],Potency [11],Potency [12],Potency [13],Potency [14],Potency [15],Potency [16],Potency [17],Potency [18],Potency [19],Potency [20]
CC(CN1c2ccccc2Sc2ccc(S(=O)(=O)N(C)C)cc21)N(C)C (stereo unspecified),inactive,inactive,inactive,inactive,inactive,inactive,inactive,inactive,inactive,inactive,inactive,11.9 µM (active),18.8 µM (active),inactive,inactive,inactive,inactive,inactive,inactive,–
CN1[C@@H]2CC[C@H]1CC(OC(c1ccccc1)c1ccccc1)C2 (stereo partly specified),inactive,inactive,inactive,inactive,inactive,inactive,inactive,inactive,inactive,inactive,inactive,5.31 µM (active) and 13.3 µM (active) and 6.68 µM (active),–,inactive,–,–,–,inactive,–,5.31 µM (active) and 8.41 µM (active) and 4.22 µM (active)
CO[C@@H]1[C@@H](O[C@@H]2O[C@H](C)[C@@H](O[C@H]3C[C@@](C)(O)[C@@H](OC(=O)CC(C)C)[C@H](C)O3)[C@H](N(C)C)[C@H]2O)[C@@H](CC=O)C[C@@H](C)[C@@H](O)/C=C/C=C/C[C@@H](C)OC(=O)C[C@H]1O,inactive,inactive,inactive,inactive,inactive,inactive,inactive,inactive,4.25 µM (active) and inactive,inactive,inactive,2.66 µM (active) and 3.76 µM (active),6.68 µM (active) and 9.44 µM (active),–,–,–,–,inactive,–,5.96 µM (active) and 7.5 µM (active)
COc1ccc2cc([C@H](C)CO)ccc2c1,inactive,inactive,inactive,inactive,inactive,inactive,inactive,inactive,inactive,inactive,inactive,inactive,inactive,inactive,–,–,–,inactive,–,–
Nc1nc2c(c(=O)[nH]1)N(C=O)C(CNc1ccc(C(=O)N[C@@H](CCC(=O)O)C(=O)O)cc1)CN2 (stereo partly specified),inactive,inactive,inactive,inactive,inactive,inactive,inactive,inactive,inactive,inactive,inactive,inactive,inactive,inactive,inactive,–,inactive,inactive,inactive,–
CNCC(O)c1ccc(OC(=O)C(C)(C)C)c(OC(=O)C(C)(C)C)c1 (stereo unspecified),inactive,inactive,inactive,inactive,inactive,inactive,inactive,inactive,inactive,inactive,inactive,12.7 µM (active),–,inactive,–,–,–,inactive,–,–
